A selection: hits, their analogues and other compounds. The true share with any hit is near 5.7%.
GLP1R cytotox = qHTS of GLP-1 Receptor Inverse Agonists: Cytotox Screen; HEK293 cAMP-luciferase reporter cells, luminescence, 24 h; 0.13% of 410,000 active; Potency, µM (highest dose often 38.3 µM), usual class: inhibitors;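 further: loss of luciferase light is scored as toxicity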
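Luminescence readout: signal drop marks cytotoxicity. Plated cells grew 12 h at 37 °C, 5% CO2, received 23 nL compound for 24 h, then got luciferase reagent, read after 12 min at RT.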
DRD3 antagonist = qHTS of D3 Dopamine Receptor Antagonist: qHTS. max response, negative = inhibition, %. D(3) dopamine receptor (Homo sapiens), P35462. 2.5% of 360,000 active. D3R cells, DiscoveRx beta-arrestin luminescence, antagonist mode; hits give low values; in the data active means max response below about -50%; inconclusive means no clear call, values can overlap the other calls
Target sequence (P35462 whole entry, looked up): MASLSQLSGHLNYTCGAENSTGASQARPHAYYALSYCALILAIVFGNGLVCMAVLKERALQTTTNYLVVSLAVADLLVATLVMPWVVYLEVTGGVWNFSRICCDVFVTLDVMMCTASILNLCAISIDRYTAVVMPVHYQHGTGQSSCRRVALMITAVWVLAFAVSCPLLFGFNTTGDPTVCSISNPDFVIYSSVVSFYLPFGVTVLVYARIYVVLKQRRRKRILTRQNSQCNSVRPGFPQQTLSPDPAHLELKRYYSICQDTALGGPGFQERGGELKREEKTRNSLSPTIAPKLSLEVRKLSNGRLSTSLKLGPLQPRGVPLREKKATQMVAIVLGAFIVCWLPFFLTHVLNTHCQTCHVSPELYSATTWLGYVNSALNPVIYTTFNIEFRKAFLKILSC
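Cells plated overnight at 1500 cells/well, then exposed to library compounds with dopamine controls for 90 minutes at 37 degrees C. DiscoveRx reagent added for 30–60 minutes at room temperature; luminescence read, quantitative HTS format.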
GLP-1R agonist = qHTS of GLP-1 Receptor Agonists; AID 624172, 2012; 0.007% of 380,000 active; Glucagon-like peptide 1 receptor (Homo sapiens), P43220; HEK293 GLP-1R CRE-luciferase, luminescence, 4-6 h; cells express a hypersensitive GLP-1R form; Potency, µM (doses to about 45.6 µM), hits mostly activators
GLP1R inv ag = qHTS of GLP-1 Receptor Inverse Agonists (Inhibition Mode); HEK293 GLP-1R CRE-luciferase, luminescence, 24 h; GLP-1R form is constitutively active; Potency, µM (series often up to 38.3 µM), usual class: inhibitors; 1.6% of 410,000 active; AID 624417, 2012; further: nearly all actives have a fitted effect of over 55% in size
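qHTS in 1536-well format: reporter HEK293 cells expressing constitutive GLP-1R activity in DMEM + 10% Nu serum, 24 hr with compounds at 37 deg C, luminescence read after 12 min with detection reagent.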
DRD3 agonist = qHTS of D3 Dopamine Receptor Agonist: qHTS; max activation, %; 0.58% of 410,000 active; AID 652048, 2013; D3R DiscoveRx beta-arrestin cells, luminescence, 90 min; in the data active means max activation above about 30%
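Cells at 1500/well, incubated overnight, then treated with pinned compounds (dopamine as control) for 90 min at 37 degrees C. DiscoveRx reagent added for 30 - 60 minutes at room temperature; luminescence read.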
ClpP mod = qHTS Assay for Activators of ClpP. purified B. subtilis ClpP, FRET peptide cleavage, 20 min. ATP-dependent Clp protease proteolytic subunit (Bacillus subtilis (strain 168)), P80244. 1.9% of 340,000 active. Potency, µM (top dose mostly 57.5 µM); active means well fitted falling curve with a large enough effect; inconclusive means small, poorly fitted or top-dose-only effect; inactive means no such curve, though single readings can be large or run the other way; further: the source files actives as falling curves though it sought activators and does not explain the sign; nearly all actives have a fitted effect of over 65% in size
Target sequence (P80244 whole entry, looked up): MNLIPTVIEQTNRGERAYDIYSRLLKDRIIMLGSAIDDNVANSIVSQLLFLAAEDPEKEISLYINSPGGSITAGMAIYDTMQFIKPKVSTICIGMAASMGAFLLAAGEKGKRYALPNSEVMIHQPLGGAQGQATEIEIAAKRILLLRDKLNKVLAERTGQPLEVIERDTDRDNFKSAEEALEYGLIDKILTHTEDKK
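Buffer: 100 mM Tris/HCl pH8, 100 mM KCl, 0.05% low protease BSA, 2.5% glycerol, 0.01% Tween-20. ClpP 10 microg/mL final; 20 min RT; delta FRET normalized to ADEP and DMSO controls.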
Of the large screens only hits and unclear results are named; the others gave an inactive call; ! = not confirmed by another sample. Unless noted, the call rests on the fitted dose curve; in most records, active means well fitted curve in the direction sought with a large enough effect; inconclusive means small, poorly fitted or top-dose-only effect, or another doubt; inactive means no such curve, though single readings can be large; an effect the other way counts as inactive or inconclusive.

CCN1C[C@@H]2[C@@H]3C(=O)N(Cc4ccccc4)C(=O)[C@@H]3[C@](C)(C1=O)N2C(=O)c1ccccc1	DRD3 agonist 43.4
Cc1nnc(NC(=O)c2sc3ccccc3c2Cl)s1	DRD3 antagonist -73, GLP1R inv ag inconclusive
CCCn1c(=S)[nH]c2cc(C(=O)N3CCN(C(=O)OCC)CC3)ccc2c1=O	none
CC1CCC(NC(=O)c2ccc3c(c2)N(Cc2ccccc2F)C(=O)c2ccccc2S3=O)CC1 (stereo not drawn)	none (no result: DRD3 antagonist)
CC(Cc1ccccc1)C(=O)NCc1ccncc1 (stereo not drawn)	DRD3 antagonist inconclusive
O=C(CCc1nc(-c2ccccc2F)no1)NC1CCN(Cc2ccccc2)CC1	DRD3 antagonist -51, GLP1R inv ag inconclusive
CCCCOc1ccc(C(=O)C(CN2CCOCC2)c2ccccc2)cc1 (stereo not drawn)	GLP1R cytotox inconclusive, DRD3 antagonist -54, GLP1R inv ag inconclusive
Cc1ccc(-n2c(SCC(=O)NCc3ccco3)nc3c([nH]c4ccccc43)c2=O)cc1	DRD3 antagonist -50, ClpP mod inconclusive
Cc1ccc(CN2CCCn3nc(C(=O)NCCc4ccc(Cl)cc4)cc3C2=O)cc1	none (no result: DRD3 antagonist, GLP-1R agonist)
CCN(CC)C(=O)[C@H]1CC(CC(=O)NCCC2=CCCCC2)C(=O)N2CCc3c([nH]c4ccc(OC)cc34)[C@]12C (stereo partly drawn)	GLP1R inv ag inconclusive, DRD3 agonist 41
O=S(=O)(NCC(c1ccco1)N1CCN(c2ccc(F)cc2)CC1)c1ccc2c(c1)OCCO2 (stereo not drawn)	GLP1R inv ag 10µM
O=C(NC(=S)N1CCN(C/C=C/c2ccccc2)CC1)c1ccco1	GLP1R cytotox inconclusive
COc1ccccc1NC(=O)C1=C(C)Nc2ncnn2C1c1ccc[nH]1 (stereo not drawn)	none (no result: DRD3 antagonist)
Clc1cccc(CNc2nnnn2-c2ccccc2)c1	DRD3 antagonist -52
CC(C)CN(CC(C)C)C(=S)NC1CCCCC1	GLP1R cytotox 10µM, GLP1R inv ag inconclusive
CC1(C(=O)NCc2ccc(Cl)cc2)CCN1C(=O)c1cccc(F)c1 (stereo not drawn)	none
Cc1ccc(Cn2ccnc2SCC(=O)Nc2nc3ccccc3s2)cc1	none (no result: DRD3 antagonist, GLP-1R agonist)
COc1cc(/C=N/NC(=O)CCn2c3ccccc3c3ccccc32)cc(OC)c1OC	DRD3 agonist 41.7
COc1ccc2oc(-c3ccccc3)c(C(=O)N3CCOCC3)c2c1	GLP1R inv ag inconclusive, ClpP mod 28µM
COc1ccc(/C=N/NC(=O)CCn2c3ccccc3c3ccccc32)cc1OC	none
CN(C)C1(CNC(=O)COc2ccc([N+](=O)[O-])cc2)CCCCC1	none (no result: DRD3 antagonist, GLP-1R agonist)
COc1ccc(-c2ccc(C#N)c(OC)n2)cc1	none (no result: ClpP mod)
Cc1cccc(-c2nc(CN3CCN(Cc4cccc(F)c4)CC3)c(C)o2)c1	GLP1R inv ag inconclusive
CC(C)Oc1ccc(CNC(=O)C2CCN(c3nc4ccccc4nc3C(F)(F)F)CC2)cc1	GLP1R inv ag inconclusive (no result: DRD3 antagonist, GLP-1R agonist)
Cc1cc2n(n1)C(c1ccco1)Nc1ccccc1-2 (stereo not drawn)	ClpP mod inconclusive
COc1ccc(Cc2c(C(C)(C)C)nc3ccc(Cl)cn23)c(C)c1	GLP1R inv ag inconclusive
CCOc1ccc(/C=N/N(C)c2ccccc2)cc1OC	DRD3 antagonist -54
CN(C)c1ccc(CNC(=O)c2ccc(Cn3c(SCc4ccccc4)nc4cccnc43)cc2)cc1	none (no result: DRD3 antagonist, GLP-1R agonist)
Nc1cc(C(=O)O)ccc1Nc1ccccc1	ClpP mod 10µM
NC(=O)CC[C@@H]1NC(=O)[C@@H]2CCCN2C(=O)c2cc([N+](=O)[O-])cc(I)c2NCCC[C@@H](C(=O)NC(CC(=O)O)C(N)=O)NC1=O (stereo partly drawn)	GLP1R cytotox inconclusive
O=C(COc1ccc2oc(-c3ccccc3)cc(=O)c2c1)NCc1ccco1	ClpP mod 35.5µM
CCOc1ccc(-c2nn3c(-c4ccc(F)cc4)nnc3s2)cc1	DRD3 antagonist -64.4
CCN(C(=O)CSc1nnc(-c2cccc(F)c2)n1N)c1c(N)n(Cc2ccccc2)c(=O)[nH]c1=O	none (no result: ClpP mod)
CCC(=O)N1CCc2cc(S(=O)(=O)NCCN3CCC(C)CC3)ccc21	GLP1R cytotox inconclusive, DRD3 antagonist -90
COc1ccc(/C=C/c2ccccn2)cc1	none (no result: GLP1R cytotox, DRD3 antagonist, GLP-1R agonist, GLP1R inv ag, DRD3 agonist)
Cc1cc(=O)oc2c(C)c(OCC(=O)NC3CCN(Cc4ccccc4)CC3)ccc12	none
CCCC(=O)OCCNc1cc(Sc2nc3ccccc3[nH]2)c2nonc2c1[N+](=O)[O-]	GLP1R cytotox inconclusive, DRD3 antagonist -83, GLP1R inv ag inconclusive
COc1ccc(Cc2noc(CN(C)CCN3CCc4ccccc4C3)n2)cc1OC	DRD3 antagonist inconclusive
CCOc1ccc(S(=O)(=O)NCC2CCCO2)c2cccnc12 (stereo not drawn)	ClpP mod 40µM
CCNC(=O)C1(C)CCN(C(=O)c2cccc(C(F)(F)F)c2)C1 (stereo not drawn)	none
Cc1cc(NC(=O)c2ccc(NC(=O)CCS(=O)(=O)c3cccs3)cc2)ccc1Br	GLP1R inv ag inconclusive (no result: DRD3 antagonist, GLP-1R agonist)
Fc1ccccc1NC(=S)NNc1ncc(C(F)(F)F)cc1Cl	GLP1R cytotox inconclusive
COC(=O)[C@@]12C[C@@H](CC(=O)NCc3ccccc3)C(=O)N(Cc3ccco3)C1=CCC(C)(C)C2	none (no result: GLP-1R agonist)
CCOC(=O)Cn1c(-c2ccccc2)cc(SC)c(C#N)c1=O	GLP1R inv ag 10µM (no result: ClpP mod)
CC(=O)Nc1sc2c(c1CN1CCCC1)CCCC2	none (no result: ClpP mod)
CC(CNC(=O)c1cccnc1)NC(=O)c1cccnc1 (stereo not drawn)	none (no result: GLP1R cytotox, DRD3 antagonist, GLP1R inv ag, ClpP mod)
COc1ccc(NC(=O)CSC2=C(C#N)C(c3ccco3)C(C(=O)Nc3nc4ccccc4s3)=C(C)N2)cc1 (stereo not drawn)	GLP1R inv ag inconclusive, ClpP mod 22µM
CC(=O)Nc1ccc2c(c1)nc(CCN1CCN(c3ccccn3)CC1)n2C	none
CC(C)SC1=NC(C)(C)C=C(/C=C/c2c(Cl)cccc2Cl)N1	GLP1R inv ag 2.82µM
O=C(OCc1cccc(C(F)(F)F)c1)c1cc([N+](=O)[O-])ccc1N1CCOCC1	DRD3 antagonist inconclusive, GLP1R inv ag 10µM
CCOc1ccc(-n2c(=O)cc(N3CCN(c4ccc(F)cc4)CC3)[nH]c2=O)cc1	DRD3 antagonist -114
COc1ccc(C(CNC(=O)c2cc3ccccc3o2)N2CCCCC2)cc1 (stereo not drawn)	DRD3 antagonist -74, GLP1R inv ag inconclusive (no result: ClpP mod)
